Results from PubChem BioAssay AID1903 (Southern Research Specialized Biocontainment Screening …, 2009).
Among all 310,000 compounds or so, about 1,200 (0.39%) were called active. No rule for the calls is given here. The list is a sample of the results. Results with a measured potency or affinity are listed apart.

molecular target: Large T antigen (Simian virus 40) (UniProt P03070); test: SV40 large T antigen inhibitors, biochemical (AID 1903); details: SV40 large T antigen ATPase/helicase inhibition assay; at 20 µM; hits give high values
Sequence (P03070 whole entry, looked up): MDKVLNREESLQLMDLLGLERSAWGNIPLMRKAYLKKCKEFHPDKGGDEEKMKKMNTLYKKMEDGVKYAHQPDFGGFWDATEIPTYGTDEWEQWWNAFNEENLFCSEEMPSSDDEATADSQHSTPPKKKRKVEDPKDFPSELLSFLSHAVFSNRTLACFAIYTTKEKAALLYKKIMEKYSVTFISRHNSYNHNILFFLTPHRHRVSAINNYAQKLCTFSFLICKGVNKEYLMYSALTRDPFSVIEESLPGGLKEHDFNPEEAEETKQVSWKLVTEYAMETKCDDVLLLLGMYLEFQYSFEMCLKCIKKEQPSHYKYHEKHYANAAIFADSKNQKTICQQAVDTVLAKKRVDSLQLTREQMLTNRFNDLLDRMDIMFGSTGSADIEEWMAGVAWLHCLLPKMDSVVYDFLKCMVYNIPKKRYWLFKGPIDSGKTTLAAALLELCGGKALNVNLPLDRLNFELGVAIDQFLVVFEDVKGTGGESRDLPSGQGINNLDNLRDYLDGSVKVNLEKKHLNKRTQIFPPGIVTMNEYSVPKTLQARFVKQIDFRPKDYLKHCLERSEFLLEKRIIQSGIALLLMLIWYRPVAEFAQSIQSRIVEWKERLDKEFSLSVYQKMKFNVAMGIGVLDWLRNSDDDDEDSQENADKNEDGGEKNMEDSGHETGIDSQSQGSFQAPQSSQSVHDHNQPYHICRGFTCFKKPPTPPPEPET

inhibition, inactive:
Cc1csc2nc(CSc3nc4ccccc4o3)c(Br)n12 1.48%
Cc1c[n+]([O-])n(-c2ccc(C(=O)O)cc2)n1 2.23%
O=C(c1cc(=O)c2ccccc2o1)N1CCN(c2cccc(Cl)c2)CC1 8.8%
CC(=O)c1cccc(NS(=O)(=O)N2CCOCC2)c1 9.29%
O=C(CCCc1ccccc1)Nc1cccnc1Cl 10%
O=C(c1c(Cl)cccc1Cl)N1CCN(c2cccc3[nH]ccc23)CC1 23.6%
O=[N+]([O-])c1cccc(CN2CCN(c3cccc4[nH]ccc34)CC2)c1 27.1%
Cc1ccc(S(=O)(=O)N2CCC(C(=O)NNC(=O)c3ccc(F)cc3)CC2)cc1 7.95%
Cc1ccc(C)c(CSc2nnc(-c3ccccn3)n2N)c1 4.69%
CSc1nnc2n(-c3ccccc3)c(=O)c3c4c(sc3n12)CCC4 3.42%
CCSc1nnc2n(-c3ccc(OC)cc3)c(=O)c3c4c(sc3n12)CCCC4 2.78%
Cc1cccc(-n2c(=O)c3c4c(sc3n3c(=S)[nH]nc23)CCC4)c1 34.1%
COc1ccccc1-n1c(=O)c2c3c(sc2n2c(=S)[nH]nc12)CCC3 30.3%
COc1ccc(-n2c(=O)c3c4c(sc3n3c(=S)[nH]nc23)CCCC4)cc1 2.8%
Cc1nnc2n(-c3ccccc3)c(=O)c3c4c(sc3n12)CCCC4 4.53%
COc1ccccc1C1(O)C(=O)Nc2ccc(C)cc21 (stereo unspecified) 9.43%
CS(=O)(=O)N1CCN(c2ncnc3c2cnn3-c2ccccc2)CC1 1.55%
CC1=CC(=C(C#N)C#N)C=C(C)N1CCN1CCN(C(=O)Nc2ccc(Cl)c(Cl)c2)CC1 3.99%
Cc1cc(/C=C2/NC(=O)NC2=O)c(C)n1-c1sc2c(c1C#N)CCCC2 17.3%
Cc1ccc(C)n1-c1sc2c(c1C#N)CCCC2 7.49%
CCOC(=O)N1CCC(N2CCN(S(=O)(=O)c3ccc(OC)cc3)CC2)CC1 4.73%
COc1ccc(OC)c(-n2c(SCC(=O)Nc3cc(C)on3)nnc2-c2c[nH]c3ccccc23)c1 -1.81%
CCN1CC2([N+](=O)[O-])CC=C(OC)C([N+](=O)[O-])(C1)C2 (stereo unspecified) -0.47%
N#CCn1c(Cc2ccccc2)nc2ccccc2c1=O 10.6%
CN(C)Cc1nc2ccccc2c(=O)n1CC#N 8.3%
O=Cc1cn(-c2ccccc2)nc1-c1ccc(F)cc1 3.65%
Cc1ccc2c(c1)N(C(=O)CCC(=O)N1CCCCC1)CCO2 9.22%
N#Cc1c(-c2cccc(Br)c2)cc(-c2ccco2)[nH]c1=O 4.79%
N#Cc1c(-c2ccccc2)cc(-c2ccccc2)[nH]c1=O -4.42%
COc1ccc(-c2cc(-c3ccco3)[nH]c(=O)c2C#N)cc1OC 33.5%
COc1ccc(-c2cc(-c3ccco3)[nH]c(=O)c2C#N)cc1 33.2%
O=C(NCCN1CCCCCC1)C1CCC(CNS(=O)(=O)c2cccc3cccnc23)CC1 (stereo unspecified) 10.5%
CCCN1CCN(CCCNC(=O)CCN2C(=O)COc3ccccc32)CC1 15.1%
COc1ccc(CCNC(=O)Cn2cnc3scc(-c4ccccc4)c3c2=O)cc1OC 5.46%
Cn1nc(C(=O)Nc2ccc(S(=O)(=O)N3CCCC3)cc2)ccc1=O 0.66%
Cc1ccc(C(=O)Nc2ccncc2)cc1[N+](=O)[O-] 13%
Cc1ccc(N=Nc2c(N)n[nH]c2N)cc1 25%
Nc1n[nH]c(N)c1N=Nc1ccc(F)cc1 13.8%
COc1cc2[nH]c3c(=O)n4c(nc3c2cc1OC)SCCC4 7.73%
Cc1cccc(NNC(=O)C2CCC2)c1 10.2%
N#Cc1c(NC(=O)/C=C/c2ccco2)sc2c1CCCC2 11.5%
N#Cc1c(NC(=O)c2ccco2)sc2c1CCC2 28.5%
O=C(CCc1nnc2ccc(NCc3ccco3)nn12)Nc1ccccc1F 14.6%
CCN(c1ccccc1)S(=O)(=O)c1cccc(C(=O)NCC(c2ccco2)N2CCCC2)c1 (stereo unspecified) 20.1%
CCN(CC)S(=O)(=O)c1ccc(NC2=NS(=O)(=O)c3ccccc32)cc1 5.33%
O=S1(=O)N=C(Nc2ccc(N3CCOCC3)cc2)c2ccccc21 7.37%
CN(C)CCOC(=O)C12CC3(C)CC(C)(CC(C)(C3)C1)C2 20.7%
COc1cc(/C=C2\S/C(=N/S(=O)(=O)c3ccccc3)NC2=O)c([N+](=O)[O-])cc1OC 23%
COc1ccc(S(=O)(=O)/N=C2/NC(=O)/C(=C\c3cc(OC)c(OC)cc3[N+](=O)[O-])S2)cc1 31.5%
Cc1ccnc(NC(c2ccccc2O)c2oc(CO)cc(=O)c2O)c1 (stereo unspecified) 13.4%
COc1cccc(CN2CCN(Cc3nc4c(s3)CCCC4)CC2CCO)c1 (stereo unspecified) 7.56%
N#Cc1ccc(Oc2ccc(S(=O)(=O)N3CCOCC3)cn2)cc1 8.88%
O=C1Nc2ccccc2/C1=C/c1ccccc1Cl 4.98%
O=C1NC(=O)/C(=C/c2ccccc2Cl)N1 2.2%
O=C1CCC(C(=O)OCC(=O)c2ccccc2)N1 (stereo unspecified) -3.04%
Cc1ccc([C@@H]2[C@@H]3C(=O)N(C)C(=O)[C@@H]3[C@]3(C)C(=O)N(Cc4ccccn4)CC(=O)N23)o1 21.8%
CC(C)C1=Nc2cccc3cccc(c23)N1 31.8%
CC1=Nc2cccc3cccc(c23)N1 14.5%
NS(=O)(=O)c1ccc(CNS(=O)(=O)c2ccc3ccccc3c2)cc1 8.92%
O=S1(=O)N=C(N(CCO)/N=C/c2ccccc2)c2ccccc21 -0.93%
O=C(O)CCCc1ccc2c(c1)CCc1ccccc1-2 4.11%
CC(=O)Nc1ccc2c(c1)CCc1ccccc1-2 2.87%
CCCCNC(=S)NNC(=O)c1c(Cl)c(C)nn1C 13.2%
COC(=O)c1ccccc1-c1ccc(/C=C2\C(=O)N(c3ccccc3)N=C2c2ccccc2)o1 -14%
CCN1C(=O)/C(=C\c2ccc(-c3ccc([N+](=O)[O-])cc3OC)o2)SC1=Nc1cccc(C(=O)O)c1 13.7%
CC1=NN(c2ccc(Br)cc2)C(=O)/C1=C/c1ccc(-c2ccccc2C(=O)O)o1 33.3%
CCSC1=N/C(=C\c2ccc(-c3ccccc3[N+](=O)[O-])o2)C(=O)S1 45.4%
Cc1ccc(C(=O)/C=C/c2ccc(-c3ccccc3[N+](=O)[O-])o2)cc1 -1.93%
COc1ccc(OC)c(CNc2ccc([N+](=O)[O-])cc2C)c1 -3.94%
COc1ccc(Br)cc1S(=O)(=O)n1c([N+](=O)[O-])cnc1C -1.15%
C=CCn1cccc(C(=O)Nc2ccc(C)c(C)c2)c1=O 10.4%
Cc1ccc(CNC(=O)COC(=O)Cc2ccc(-c3ccccc3)cc2)cc1 1.94%
CCc1nnc(NC(=O)CCN2C(=O)C3CCCCC3C2=O)s1 (stereo unspecified) 8.24%
CCOC(=O)C(C)Sc1nc2c(c(=O)[nH]c(=O)n2C)n1C/C=C(/C)Cl (stereo unspecified) 0.445%
CC(=O)Oc1ccc2oc(/C=C/N(C)C)c([N+](=O)[O-])c2c1 13%
CN(C)/C=C/c1oc2ccc(O)cc2c1[N+](=O)[O-] 32%
OC(COc1ccc(CNCCc2ccccc2F)cc1)CN1CCCCC1 (stereo unspecified) 5.86%
COCCNC(=S)N/N=C(\C)c1ccc(OC(F)F)cc1 21.1%
COCCNC(=S)N/N=C(\C)c1ccc(OC)cc1 13.8%
COC(=O)c1ccccc1NC(=O)CSc1n[nH]c(C)n1 0.8%
Cc1ccc(Cl)cc1NC(=O)C(NS(=O)(=O)c1cccs1)c1ccccc1 (stereo unspecified) 3.94%
CC(C)C(NS(=O)(=O)c1ccc2c(c1)OCCCO2)C(=O)O (stereo unspecified) -3.36%
Nc1ccc2nc(-c3ccc(Cl)cc3)[nH]c2c1 28%
Nc1ccc2nc(-c3ccc(-c4nc5ccc(N)cc5[nH]4)cc3)[nH]c2c1 12.1%
Cc1ccc(-n2nc(C(=O)O)nc2-c2ccccc2)cc1 38%
Cc1cc(=O)nc2c3ccccc3n(CC(=O)NCCC3=CCCCC3)n12 2.66%
COc1ccc(S(=O)(=O)N2CCOC2CNC(=O)C(=O)NCCc2ccccc2)cc1C (stereo unspecified) 6.95%
Cc1ccc(O)c(N=Cc2cc(Cc3ccccc3)cc([N+](=O)[O-])c2O)c1 15.2%
CN1CCN(CC(=O)N/N=C\c2c[nH]c3ccccc23)CC1 5.96%
COc1cccc(C=Nc2ccc3c(c2)OCCO3)c1O 21.9%
O=C(O)c1ccc(N=Cc2c(O)ccc3ccccc23)cc1 6.09%
COc1cccc(/C=N/N2CCOCC2)c1O 3.29%
O=[N+]([O-])c1ccc(N2CCOCC2)cc1NCc1ccccc1 5.38%
CN1CCN(/N=C/c2c3ccccc3c(Cl)c3ccccc23)CC1 1.67%
C=Cc1ccc(N=Cc2c(O)ccc3ccccc23)cc1 -18.3%
Cc1c(C(=O)N2CCOCC2)c(S(=O)(=O)Nc2ccc(OC(F)(F)F)cc2)c(C)n1C 4.66%
